In PubChem BioAssay (Tox21):
Records with an inconclusive call do not appear. Calls of active or inactive are those of the source. Unless noted, calls come from the whole dose curve; as a rule, active = well fitted curve in the direction sought with a large enough effect in the repeat runs; inconclusive = weak or mixed curves; inactive = no such curve, though single readings can be large; an effect the other way counts as inactive or inconclusive.

Columns and labels:
[1] = A CellTox Green Cytotoxicity Assay to monitor cytotoxicity in HepG2 cells - 8 hour (AID 1224890); note: nearly all actives have a fitted effect of over 45% in size; note: potency is the fitted concentration of half-maximal effect
Outline: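 Using 1536-well format, dye-containing HepG2 suspension was seeded, allowed 5 h at 37 C/5% CO2, dosed by pintool with compounds, positive and negative controls, and imaged for fluorescence across 40 h.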

[2] = qHTS assay to identify small molecule antagonists of the estrogen receptor alpha (ER-alpha) signaling pathway using the BG1 cell line in the presence of 0.1 nM 17-beta-estradiol - cell viability counter screen (AID 1259241); note: nearly all actives have a fitted effect of over 40% in size
Outline: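 In this screen, hormone-deprived VM7Luc4E2 cells were seeded at 4,000 per well, dosed with compound and 0.1 nM estradiol final, and incubated 22 hr at 37C and 5% CO2; fluorogenic live-cell protease signal reported viability.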

[3] = qHTS assay to identify small molecule antagonists of the androgen receptor (AR) signaling pathway using the MDA cell line in the presence of 0.5 nM R1881 - cell viability counter screen (AID 1259242); note: nearly all actives have a fitted effect of over 45% in size
Outline: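 Viability of MDA-kb2 cells was multiplexed with the luciferase AR readout; after 16 hr with compounds and R1881 at 0.5 nM final, CellTiter-Fluor fluorescence was recorded.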

[4] = qHTS assay to identify small molecule phospholipidosis (PLD) inducers (AID 1259344; active = well fitted curve in the direction sought with a large enough effect; an effect the other way counts as inactive or inconclusive)
Outline: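 Fluorescent phospholipid staining (LipidTOX Red) measured by automated microscopy in fixed HepG2 cells after 24 h treatment; nuclei counterstained with Hoechst 33342; amiodarone as reference inducer.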

[5] = qHTS assay to identify small molecule HDAC inhibitors (AID 1259364);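 note: wild-type HCT-116 cells with endogenous class I/II HDAC activity; top concentration of the series differs between compounds; nearly all actives have a fitted effect of over 45% in size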
Outline: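 Read-out: luminescence of HDAC-Glo I/II reagent, 30 min RT, reflecting class I/II deacetylase activity in whole HCT-116 cells pre-exposed 2 h to DMSO-dissolved compounds.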

[6] = qHTS assay to identify small molecule HDAC inhibitors - cell viability counter screen (AID 1259365); note: series mostly up to about 92 µM; nearly all actives have a fitted effect of over 50% in size
Outline: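 Measured quantity is CellTiter-Glo luminescence from wild-type HCT-116 cells after compound incubation of 2hr at 37C, 5% CO2; reagent developed 30min at room temperature.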

[7] = qHTS assay to identify small molecule agonists of the sonic hedgehog signaling (Shh) pathway - cell viability counter screen (AID 1259366); note: nearly all actives have a fitted effect of over 50% in size
Outline: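 In quantitative high-throughput format, 3T3 Gli1-Luc cells were exposed to compounds for 24hr and multiplexed for viability using CellTiter-Fluor, incubated 1hr at 37C before the fluorescence read.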

[8] = qHTS assay to identify small molecule antagonists of the sonic hedgehog signaling (Shh) pathway - cell viability counter screen (AID 1259367); note: nearly all actives have a fitted effect of over 55% in size
Outline: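 Using CellTiter-Fluor, viability of Gli1-Luc reporter 3T3 cells is read by fluorescence in the wells used for the Shh luciferase assay. Treatment lasts 23 hr with conditioned medium, then reagent 1 hr at 37C.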

[9] = target: Estrogen receptor (Homo sapiens) (UniProt P03372); assay: qHTS assay to identify small molecule antagonists of the estrogen receptor alpha (ER-alpha) signaling pathway using the BG1 cell line in the presence of 0.1 nM 17-beta-estradiol (AID 1259244); note: nearly all actives have a fitted effect of over 50% in size; note: potency is the fitted concentration of half-maximal effect
Estrogen receptor (Homo sapiens), sequence (P03372 whole entry, looked up): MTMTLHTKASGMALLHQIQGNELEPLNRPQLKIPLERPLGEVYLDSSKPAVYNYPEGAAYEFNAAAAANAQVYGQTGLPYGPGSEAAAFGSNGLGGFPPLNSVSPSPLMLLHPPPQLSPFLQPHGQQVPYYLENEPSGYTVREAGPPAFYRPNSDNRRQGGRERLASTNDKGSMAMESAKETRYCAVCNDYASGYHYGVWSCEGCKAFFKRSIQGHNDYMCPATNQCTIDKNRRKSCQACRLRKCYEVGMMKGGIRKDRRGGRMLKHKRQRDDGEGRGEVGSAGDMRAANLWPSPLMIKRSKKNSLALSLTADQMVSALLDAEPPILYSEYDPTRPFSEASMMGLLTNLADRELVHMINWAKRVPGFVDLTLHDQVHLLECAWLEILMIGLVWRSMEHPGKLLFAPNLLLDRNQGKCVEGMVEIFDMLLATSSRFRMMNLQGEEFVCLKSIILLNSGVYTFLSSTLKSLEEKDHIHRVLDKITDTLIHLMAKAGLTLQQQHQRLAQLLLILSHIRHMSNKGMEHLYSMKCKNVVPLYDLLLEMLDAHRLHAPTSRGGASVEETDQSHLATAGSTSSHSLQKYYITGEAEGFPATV
Outline: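 Estradiol at 0.1 nM (final) stimulates the endogenous ER-alpha of VM7Luc4E2 cells carrying an ERE-driven luciferase; compounds are co-incubated 22 h at 37C and luciferase output quantified by luminescence.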
% is set by controls: 0 for no effect and ±100 for the full control effect.

CCCCC(=O)O[C@]1(C(=O)CO)[C@H](C)C[C@H]2[C@@H]3CCC4=CC(=O)C=C[C@]4(C)[C@@]3(F)[C@@H](O)C[C@@]21C
inactive: Potency [1] | Potency [2] | outcome [3] | outcome [4] | Potency [5] | outcome [6] | Potency [7] | Potency [8]

CCN1CC(CCN2CCOCC2)C(c2ccccc2)(c2ccccc2)C1=O (stereo unspecified)
inactive: Potency [1] | Potency [2] | outcome [3] | outcome [4] | Potency [5] | outcome [6]

Cc1nc(N)nc(N)c1-c1ccc(Cl)c(Cl)c1
active: Potency [9] 13.3 µM
inactive: Potency [1] | Potency [2] | outcome [3] | Potency [5] | Potency [7] | Potency [8]

CCN(CC)CCOc1ccc(Cc2ccccc2)cc1
inactive: Potency [1] | Potency [2] | outcome [3] | outcome [4] | Potency [5] | outcome [6] | Potency [7] | Potency [8]

C=O
inactive: Potency [1] | Potency [2] | outcome [3] | outcome [4] | Potency [5] | outcome [6] | Potency [7]

Oc1ccccc1C=NCc1ccccc1
inactive: Potency [1] | Potency [2] | outcome [3] | outcome [4] | Potency [5] | outcome [6] | Potency [7] | Potency [8]

CC(CNC1CCCCC1)OC(=O)c1ccccc1 (stereo unspecified)
inactive: Potency [1] | Potency [2] | outcome [3] | outcome [4] | Potency [5] | outcome [6] | Potency [7] | Potency [8]

CCOC(=O)c1ccccc1O
inactive: Potency [1] | Potency [2] | outcome [3] | outcome [4] | Potency [5] | outcome [6] | Potency [7] | Potency [8]

CC(C)NC[C@@H](O)COc1cccc2ccccc12
inactive: Potency [1] | Potency [2] | outcome [3] | outcome [4] | Potency [5] | outcome [6] | Potency [7] | Potency [8]

O=C(O)[C@@H](O)[C@H](O)[C@H](O)[C@@H](O)C(=O)O
inactive: Potency [1] | Potency [2] | outcome [3] | outcome [4] | Potency [5] | outcome [6] | Potency [7] | Potency [8]

CN1C(=O)CC(c2ccccc2)C1=O (stereo unspecified)
inactive: Potency [1] | Potency [2] | outcome [3] | outcome [4] | Potency [5] | outcome [6] | Potency [7]

CC(C)(C)C1CCCCC1=O (stereo unspecified)
inactive: Potency [1] | Potency [2] | outcome [3] | Potency [9] | Potency [5] | Potency [7] | Potency [8]

NC1=NCC2c3ccccc3Cc3ccccc3N12 (stereo unspecified)
inactive: Potency [1] | Potency [2] | outcome [3] | outcome [4] | Potency [5] | outcome [6] | Potency [7]

CCC(=O)O[C@]1(C(=O)SCF)[C@H](C)C[C@H]2[C@@H]3C[C@H](F)C4=CC(=O)C=C[C@]4(C)[C@@]3(F)[C@@H](O)C[C@@]21C
inactive: Potency [1] | Potency [2] | outcome [3] | outcome [4] | Potency [5] | outcome [6] | Potency [7] | Potency [8]

CN1[C@@H]2CC[C@H]1CC(OC(=O)c1c[nH]c3ccccc13)C2 (stereo partly specified)
inactive: Potency [1] | Potency [2] | outcome [3] | outcome [4] | Potency [5] | outcome [6] | Potency [7] | Potency [8]

CCc1nnc(NS(=O)(=O)c2ccc(N)cc2)s1
inactive: Potency [1] | Potency [2] | outcome [3] | outcome [4] | Potency [5] | outcome [6] | Potency [7]

NC/C=C/C(=O)O
inactive: Potency [1] | Potency [2] | outcome [3] | outcome [4] | Potency [5] | outcome [6] | Potency [7] | Potency [8]

C=CC(C)(O)CC/C=C(\C)CCC=C(C)C (stereo unspecified)
inactive: Potency [2] | outcome [3] | outcome [4] | Potency [5] | outcome [6] | Potency [7] | Potency [8]
active: Potency [1] 19.5 µM

O=C(O)[C@@H]1CSCN1
inactive: Potency [1] | Potency [2] | outcome [3] | outcome [4] | Potency [5] | outcome [6] | Potency [7] | Potency [8]

NCCC(O)(P(=O)(O)O)P(=O)(O)O
inactive: Potency [1] | Potency [2] | outcome [3] | outcome [4] | Potency [5] | outcome [6] | Potency [7] | Potency [8]

CCN(CCCc1ccccc1)CCCc1ccccc1
inactive: Potency [1] | Potency [2] | outcome [3] | outcome [4] | Potency [5] | outcome [6] | Potency [7] | Potency [8]

CN(C)CC[C@@H](c1ccc(Cl)cc1)c1ccccn1
inactive: Potency [1] | Potency [2] | outcome [3] | PLD induction [4] 19.5% [at 1.53 µM] | Potency [5] | outcome [6] | Potency [7]

FC(F)(F)C(Cl)(Cl)Cl
inactive: Potency [1] | Potency [2] | outcome [3] | Potency [9] | Potency [5] | Potency [7] | Potency [8]

C=C(C)C(=O)OCCOP(=O)(O)O
inactive: Potency [1] | Potency [2] | outcome [3] | Potency [9] | Potency [5] | Potency [7] | Potency [8]

CC1=CC(=O)CC(C)(C)C1=O
inactive: Potency [1] | Potency [2] | outcome [3] | Potency [9] | outcome [6] | Potency [7] | Potency [8]

FC(F)(F)c1ccccc1
inactive: Potency [1] | Potency [2] | outcome [3] | Potency [9] | Potency [5] | Potency [7] | Potency [8]

CCOc1ccc(NS(=O)(=O)c2ccc(N)cc2)nn1
inactive: Potency [1] | Potency [2] | outcome [3] | outcome [4] | Potency [5] | outcome [6] | Potency [7]

OCC(CBr)(CBr)CBr
inactive: Potency [1] | Potency [2] | outcome [3] | Potency [9] | outcome [6] | Potency [7] | Potency [8]

CN1CCN(c2c(F)cc3c(=O)c(C(=O)O)cn(CCF)c3c2F)CC1
inactive: Potency [1] | Potency [2] | outcome [3] | outcome [4] | Potency [5] | outcome [6] | Potency [7]
